From PubChem BioAssay (NCATS)
Inconclusive results are not listed. Where a call stands in place of a potency, no number is given. Unmarked numbers belong to inactive results. Calls of active or inactive are those of the source. The call rests on the fitted dose curve; in most records, active means well fitted cell-killing curve with a large enough effect; inconclusive means small, poorly fitted or top-dose-only effect, or effect the other way; inactive means no such curve, though single readings can be large or run the other way.

Experiments:
[1] = Quantitative High-Throughput drug screen in 47 multiple myeloma cell lines against the NCATS MIPE library collection: LP1_DSMZ cell viability assay (AID 1918982); further: nearly all actives have a fitted effect of over 35% in size
Procedure, shortened: (§1)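 qHTS format: cells plated (500/well), pin-dosed with MIPE 4.0 compounds, kept 48 h at 37 °C. Readout was CellTiter-Glo luminescence, median RLU.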

[2] = Quantitative High-Throughput drug screen in 47 multiple myeloma cell lines against the NCATS MIPE library collection: L363_DSMZ cell viability assay (AID 1918984); further: nearly all actives have a fitted effect of over 40% in size
Procedure, shortened: as §1

[3] = Quantitative High-Throughput drug screen in 47 multiple myeloma cell lines against the NCATS MIPE library collection: XG6_PLB cell viability assay (AID 1919865); further: nearly all actives have a fitted effect of over 40% in size
Procedure, shortened: as §1

[4] = Quantitative High-Throughput drug screen in 47 multiple myeloma cell lines against the NCATS MIPE library collection: XG1_PLB cell viability assay (AID 1919866); further: nearly all actives have a fitted effect of over 35% in size
Procedure, shortened: as §1

[5] = Quantitative High-Throughput drug screen in 47 multiple myeloma cell lines against the NCATS MIPE library collection: PE2_PLB cell viability assay (AID 1919869); further: nearly all actives have a fitted effect of over 35% in size
Procedure, shortened: as §1

[6] = Quantitative High-Throughput drug screen in 47 multiple myeloma cell lines against the NCATS MIPE library collection: RPMI8226_ATCC cell viability assay (AID 1919871); further: nearly all actives have a fitted effect of over 30% in size
Procedure, shortened: as §1

[7] = Quantitative High-Throughput drug screen in 47 multiple myeloma cell lines against the NCATS MIPE library collection: OPM2_DSMZ cell viability assay (AID 1919872); further: nearly all actives have a fitted effect of over 30% in size
Procedure, shortened: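 Primary qHTS used for cherry-picking: cells at 500/well, library compounds for 48 h (37C, 5% CO2), luminescent ATP assay.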

[8] = Quantitative High-Throughput drug screen in 47 multiple myeloma cell lines against the NCATS MIPE library collection: KMS11_JCRBsus cell viability assay (AID 1919873); further: nearly all actives have a fitted effect of over 50% in size
Procedure, shortened: as §1

[9] = Quantitative High-Throughput drug screen in 47 multiple myeloma cell lines against the NCATS MIPE library collection: OCIMY7_PLB cell viability assay (AID 1918987); details: OCI-MY7 myeloma viability, CellTiter-Glo ATP, 48 h; viability (% of DMSO): at 45.8 µM (top of the series); further: nearly all actives have a fitted effect of over 65% in size
Procedure, shortened: as §1

[10] = Quantitative High-Throughput drug screen in 47 multiple myeloma cell lines against the NCATS MIPE library collection: OCIMY5_PLB cell viability assay (AID 1918988); further: nearly all actives have a fitted effect of over 65% in size
Procedure, shortened: as §1

[11] = Quantitative High-Throughput drug screen in 47 multiple myeloma cell lines against the NCATS MIPE library collection: OPM1_PLB cell viability assay (AID 1918989); further: nearly all actives have a fitted effect of over 40% in size
Procedure, shortened: as §1

[12] = Quantitative High-Throughput drug screen in 47 multiple myeloma cell lines against the NCATS MIPE library collection: VP6_DJ cell viability assay (AID 1919867); further: nearly all actives have a fitted effect of over 40% in size
Procedure, shortened: as §1

[13] = Quantitative High-Throughput drug screen in 47 multiple myeloma cell lines against the NCATS MIPE library collection: PCM6_Riken cell viability assay (AID 1919870); further: nearly all actives have a fitted effect of over 30% in size
Procedure, shortened: as §1

[14] = Quantitative High-Throughput drug screen in 47 multiple myeloma cell lines against the NCATS MIPE library collection: KMS28BM_JCRB cell viability assay (AID 1919874); further: nearly all actives have a fitted effect of over 35% in size
Procedure, shortened: as §1

[15] = Quantitative High-Throughput drug screen in 47 multiple myeloma cell lines against the NCATS MIPE library collection: KMS34_JCRB cell viability assay (AID 1918985); further: nearly all actives have a fitted effect of over 40% in size
Procedure, shortened: as §1

[16] = Quantitative High-Throughput drug screen in 47 multiple myeloma cell lines against the NCATS MIPE library collection: SKMM1_PLB cell viability assay (AID 1919863); details: SKMM1 myeloma viability, CellTiter-Glo ATP, 48 h; viability: active compounds read low; further: nearly all actives have a fitted effect of over 35% in size
Procedure, shortened: as §1

[17] = Quantitative High-Throughput drug screen in 47 multiple myeloma cell lines against the NCATS MIPE library collection: U266_ATCC cell viability assay (AID 1919864); further: nearly all actives have a fitted effect of over 35% in size
Procedure, shortened: as §1

[18] = Quantitative High-Throughput drug screen in 47 multiple myeloma cell lines against the NCATS MIPE library collection: KMS28PE_JCRB cell viability assay (AID 1918983); further: nearly all actives have a fitted effect of over 35% in size
Procedure, shortened: as §1

[19] = Quantitative High-Throughput drug screen in 47 multiple myeloma cell lines against the NCATS MIPE library collection: UTMC2_PLB cell viability assay (AID 1919868); details: CellTiter-Glo ATP luminescence, 48 h; viability (% of DMSO control): at 45.8 µM (top of the series); further: nearly all actives have a fitted effect of over 55% in size
Procedure, shortened: as §1
Potency means the concentration at half of the fitted maximal effect.

## CC1(C)CC(O)CC(C)(C)N1[O]
[1]
  Potency: inactive
[2]
  Potency: inactive
[3]
  Potency: inactive
[4]
  Potency: inactive
[5]
  Potency: inactive
[6]
  Potency: inactive
[7]
  Potency: inactive
[8]
  Potency: inactive

## N[C@H]1CN(c2c(F)cc3c(=O)c(C(=O)O)cn(C4C[C@@H]4F)c3c2Cl)CC12CC2 (stereo partly drawn)
[1]
  Potency: inactive
[2]
  Potency: inactive
[9]
  Potency: inactive
[10]
  Potency: 20.9 µM (active)
[11]
  Potency: inactive
[3]
  Potency: inactive
[4]
  Potency: inactive
[12]
  Potency: inactive
[13]
  Potency: inactive
[14]
  Potency: inactive

## CCCNC(=O)[C@H]1O[C@H]1C(=O)N[C@H](C(=O)N1CCC[C@@H]1C(=O)OC)C(C)CC (stereo partly drawn)
[1]
  Potency: 14.8 µM (active)
[2]
  Potency: 8.33 µM (active)
[15]
  Potency: 4.18 µM (active)
[10]
  Potency: 2.64 µM (active)
[11]
  Potency: 18.7 µM (active)
[16]
  Potency: 20.9 µM (active)
[3]
  Potency: 8.33 µM (active)
[4]
  Potency: 14.8 µM (active)
[12]
  Potency: 16.6 µM (active)
[5]
  Potency: 4.18 µM (active)
[13]
  Potency: 16.6 µM (active)
[6]
  Potency: 20.9 µM (active)
[7]
  Potency: 11.8 µM (active)
[14]
  Potency: 7.43 µM (active)

## Oc1cc2c(cc1O)C1c3ccc(O)c(O)c3OCC1(O)C2 (stereo not drawn)
[1]
  Potency: inactive
[15]
  Potency: inactive
[9]
  Potency: inactive
[10]
  Potency: inactive
[11]
  Potency: inactive
[16]
  viability: 120%
[17]
  Potency: inactive
[3]
  Potency: inactive
[4]
  Potency: inactive
[5]
  Potency: 20.9 µM (active)
[6]
  Potency: inactive
[7]
  Potency: inactive
[8]
  Potency: inactive
[14]
  Potency: inactive

## Nc1ccn(C[C@@H](CO)OCP(=O)(O)O)c(=O)n1
[1]
  Potency: inactive
[18]
  Potency: inactive
[15]
  Potency: inactive
[17]
  Potency: inactive
[3]
  Potency: inactive
[12]
  Potency: inactive
[14]
  Potency: inactive

## O=C1c2cccc(O)c2C(=O)c2c(O)cc(CO)cc21
[1]
  Potency: 16.6 µM (active)
[18]
  Potency: 5.9 µM (active)
[9]
  Potency: inactive
[11]
  Potency: inactive
[17]
  Potency: inactive
[4]
  Potency: inactive
[5]
  Potency: inactive
[13]
  Potency: inactive
[6]
  Potency: 16.6 µM (active)
[7]
  Potency: inactive
[8]
  Potency: inactive
[14]
  Potency: inactive

## CCN1CCN(C(=O)N[C@H](C(=O)N[C@@H]2C(=O)N3C(C(=O)O)=C(CSc4nnnn4C)CS[C@@H]23)c2ccc(O)cc2)C(=O)C1=O
[1]
  Potency: inactive
[18]
  Potency: inactive
[9]
  Potency: inactive
[10]
  Potency: inactive
[11]
  Potency: inactive
[4]
  Potency: inactive
[7]
  Potency: inactive
[14]
  Potency: inactive

## C=C1C(=CC=C2CCC[C@]3(C)[C@@H]([C@H](C)CCCC(C)(C)O)CC[C@@H]23)C[C@@H](O)C[C@@H]1O
[1]
  Potency: 20.9 µM (active)
[18]
  Potency: 33.2 µM (active)
[9]
  Potency: 6.62 µM (active)
[10]
  Potency: 3.32 µM (active)
[11]
  Potency: 5.26 µM (active)
[17]
  Potency: 4.18 µM (active)
[3]
  Potency: 3.72 µM (active)
[4]
  Potency: 5.26 µM (active)
[12]
  Potency: 5.26 µM (active)
[19]
  Potency: 5.26 µM (active)
[5]
  Potency: 13.2 µM (active)
[13]
  Potency: 7.43 µM (active)
[14]
  Potency: 1.87 µM (active)

## COc1cc(OC)c(NC(=O)Nc2cc(C)on2)cc1Cl
[1]
  Potency: inactive
[2]
  Potency: inactive
[15]
  Potency: inactive
[11]
  Potency: inactive
[16]
  viability: 145%
[3]
  Potency: inactive
[4]
  Potency: inactive
[5]
  Potency: inactive
[7]
  Potency: inactive
[14]
  Potency: inactive

## O=c1[nH]c(=O)n([C@H]2C[C@@H](O)[C@@H](CO)O2)cc1F
[1]
  Potency: 10.5 µM (active)
[18]
  Potency: 20.9 µM (active)
[10]
  Potency: 26.4 µM (active)
[11]
  Potency: 0.0296 µM (active)
[17]
  Potency: 23.5 µM (active)
[4]
  Potency: 9.35 µM (active)
[12]
  Potency: 18.7 µM (active)
[19]
  Potency: 10.5 µM (active)
[5]
  Potency: 14.8 µM (active)
[13]
  Potency: 14.8 µM (active)
[8]
  Potency: 0.526 µM (active)
[14]
  Potency: 20.9 µM (active)

## NC1=N[C@H]2[C@H](CS[C@H]2CCCCC(=O)O)N1
[1]
  Potency: inactive
[2]
  Potency: inactive
[15]
  Potency: inactive
[10]
  Potency: inactive
[11]
  Potency: inactive
[17]
  Potency: inactive
[3]
  Potency: inactive
[4]
  Potency: inactive
[12]
  Potency: inactive
[19]
  Potency: inactive
[13]
  Potency: inactive
[7]
  Potency: inactive
[8]
  Potency: inactive
[14]
  Potency: inactive

## O=C(C[C@@H]1CC=CCCC(=O)O[C@H](c2ccccc2)CNC1=O)NCc1ccc(Cl)cc1
[1]
  Potency: inactive
[18]
  Potency: inactive
[15]
  Potency: inactive
[11]
  Potency: inactive
[3]
  Potency: 6.62 µM (active)
[12]
  Potency: 13.2 µM (active)
[19]
  Potency: inactive
[5]
  Potency: 9.35 µM (active)
[13]
  Potency: 5.9 µM (active)
[6]
  Potency: inactive
[7]
  Potency: inactive
[8]
  Potency: inactive
[14]
  Potency: inactive

## CC(C)[C@H](CO)Nc1nc(Nc2cccc(Cl)c2)c2ncn(C(C)C)c2n1
[1]
  Potency: 23.5 µM (active)
[2]
  Potency: inactive
[15]
  Potency: 18.7 µM (active)
[9]
  Potency: 6.62 µM (active)
[10]
  Potency: 18.7 µM (active)
[11]
  Potency: 23.5 µM (active)
[16]
  Potency: 20.9 µM (active)
[17]
  Potency: 18.7 µM (active)
[3]
  Potency: 5.26 µM (active)
[4]
  Potency: 6.62 µM (active)
[12]
  Potency: 13.2 µM (active)
[5]
  Potency: 18.7 µM (active)
[6]
  Potency: 26.4 µM (active)
[7]
  Potency: 20.9 µM (active)
[8]
  Potency: 11.8 µM (active)
[14]
  Potency: 18.7 µM (active)

## OCCN1C[C@H](O)[C@@H](O)[C@H](O)[C@@H]1CO
[1]
  Potency: inactive
[2]
  Potency: inactive
[15]
  Potency: inactive
[11]
  Potency: inactive
[16]
  viability: 126%
[3]
  Potency: inactive
[4]
  Potency: inactive
[12]
  Potency: inactive
[19]
  Potency: inactive
[5]
  Potency: inactive
[7]
  Potency: inactive
[8]
  Potency: inactive
